The values that follow come from PubChem BioAssay AID1347076 (National Center for Advancing Translational Sciences (NCATS), 2019).

The structures appear in SMILES notation. The campaign covered roughly 400,000 compounds. About 13,000 (3.2%) were called active. Roughly 18% stayed inconclusive and do not appear here. The sample as a whole holds a higher share of actives than the screen did. A number with no mark means an inactive call. Calls come from the whole dose curve; as a rule, active = well fitted cell-killing curve with a large enough effect; inconclusive = small, poorly fitted or top-dose-only effect, or effect the other way; inactive = flat fitted curve, though single readings scatter.
% is set by controls: 0 for no effect and ±100 for the full control effect; potency is the fitted concentration of half-maximal effect.

This experiment in a line: qHTS assay for MDR1-selective chemotherapeutics: Primary screen using the drug-selected MDR subline cells KB-V1. Note: nearly all actives have a fitted effect of over 60% in size. To be noted: KB-V1 MDR cells viability, CellTiter-Glo, 72 h; series mostly up to 46.1 µM; activity change, negative = cytotoxicity: at the top concentration. From the text:
A prime difficulty in effectively treating cancer is the development of cellular resistance to multiple structurally unrelated anticancer drugs, a phenomenon known as multidrug resistance (MDR). […] Numerous strategies to overcome P-gp-mediated MDR have been explored, including the design of drugs that evade recognition and efflux, and development of inhibitors to block efflux and restore drug accumulation. […] An alternative approach is to exploit resistance by identifying drugs that target MDR cells over the non-resistant parental cells from which they were selected. […] The development of MDR1-selective agents represents a new strategy for resolving multidrug resistance, as it remains a long-standing clinical challenge for cancer chemotherapy.
Our goal is to identify compounds that selectively kill P-gp-expressing MDR cells. We will identify MDR1-selective compounds by comparing toxicity of compounds in the screening library against parental, drug-naive (KB-3-1) adenocarcinoma cells as well as their drug-selected MDR sub-line (KB-V1). The differential toxicity of compounds against these two cell lines will be used to identify MDR1-selective compounds, whose cytotoxicity is potentiated, rather than diminished, by P-gp expression. This assay will be utilized to conduct a quantitative high-throughput screen (qHTS) in collaboration with the NIH Chemical Genomics Center to identify selective agents, and probe hits arising from the screen will be validated using secondary assays and characterized through a well-established follow-up research program. This screen was run against the entire NCGC library collection of about 400,000 compounds.
NIH Molecular Libraries Probe Production Network [MLPCN]
NIH Chemical Genomics Center [NCGC]
PI: Michael Gottesman, National Cancer Institute, NIH
Briefly, 5 microL of media containing either KB-V1 cells (columns 1-2, 4-48) are dispensed into Greiner white, treated solid-bottom 1536-well assay plates (media-only control is added to column 3). Compounds are then transferred via Kalypsys pin tool equipped with 1536-pin array (10 nL slotted pins, V&P Scientific, San Diego, CA). Following addition of compound, the plates are incubated at 37 degrees C for 72 hours. CellTiter-Glo (2.5 µL/well) is then added, and the plates are read in a ViewLux reader (Perkin-Elmer, clear luminescence filter, 1 second exposure, 1x binning) following a 10 minute incubation. All cells are dispensed in DMEM phenol-red free media containing 10% FBS.
Library plates were screened starting from the lowest and proceeding to the highest concentration. Vehicle-only plates, with DMSO being pin-transferred to columns 5-48, will be inserted uniformly at the beginning and the end of each library in order to monitor and record any shifts in the background, which can be affected by reagent dispensers or loss in enzyme activity over time. Screening data will be corrected, normalized, and concentration-effect relationships will be derived by using publicly-available NCGC, NCATS curve fitting algorithms (http://ncgc.nih.gov/pub/openhts).
For orientation: In qHTS, concentration-response curves come from the screen itself.
On to `CC(NC(=O)c1ccccc1SCC(=O)N1CCCC1)c1ccccc1` (stereo not given), for which the “activity change, negative = cytotoxicity” value was -20.8%.
Same read-out and setting: the value for `CCCc1c(C)nc2scc(-c3ccc(Cl)cc3)n2c1=O` was -3.42%; that for `C[C@]1(C(=O)NCCc2c[nH]c3ccccc23)C=C[C@@H](Cc2ccccc2)N1C(=O)c1ccccc1` was -0.929%.
For the molecule `O=C(Nc1cccc(S(=O)(=O)N2CCCCC2)c1)c1ccc2c(c1)OCO2`, the Potency was 3.26 µM (active).
For the molecule `Cc1cn([C@H]2C[C@H](O)[C@@H](CNC(=O)[C@H](N)Cc3cccnc3)O2)c(=O)[nH]c1=O`, the “activity change, negative = cytotoxicity” value was -5.22%.
In the case of `O=C(NC1CCCCCCC1)c1cccs1`, the “activity change, negative = cytotoxicity” value was 1.97%.
Same read-out and setting: for `CCCn1c(N)c(C(=O)CSc2nnc(Cc3cccs3)n2C2CC2)c(=O)[nH]c1=O` the value was 3.91%; for `Cc1ccccc1Cn1nc(C)c(NC(=O)c2cc(-c3ccc(F)cc3)on2)c1C`, -2.23%.
For `COc1ccc(-c2nn(-c3ccccc3)cc2C(=O)Nc2nccs2)cc1OC`, the “activity change, negative = cytotoxicity” value was -9.36%.
The same measure, in the same setting: the value for `CCCCN(CC)C(=O)c1c[nH]c2ccc(S(=O)(=O)Nc3cccc(OC)c3)cc2c1=O` was 0.646%.
The same measure, in the same setting: the value for `CCOc1ccc(S(=O)(=O)Nc2ccc(OC)nc2)cc1` was -0.792%; that for `CCn1cc2nc(SCc3cccc(F)c3)n(CCc3ccccc3)c(=O)c2n1` was -1.77%; that for `CC(=O)c1ccc(NC(=O)CCc2nc(-c3ccc(C)cc3)no2)cc1` was -10%.
For the molecule `CC[C@]1(O)C[C@@H]2CN(CCc3c([nH]c4ccccc34)[C@@](C(=O)OC)(c3cc4c(cc3OC)N(C)[C@H]3[C@@](O)(C(=O)OC)[C@H](OC(C)=O)[C@]5(CC)C=CCN6CC[C@]43[C@@H]65)C2)C1`, the Potency is 5.17 µM (active).
Consider `CC(Cc1cccs1)NC(=O)c1cccc(Cl)c1` (stereo not given), for which the “activity change, negative = cytotoxicity” value is -0.81%.
For the molecule `O=C(NNC(=O)c1cc2c(s1)CCCC2)c1ccccc1`, the “activity change, negative = cytotoxicity” value was 14.5%.
The same measure, in the same setting: the value for `COc1cc(CCN=Cc2ccccc2O)c([N+](=O)[O-])cc1OC` was -0.961%.
On the same count and under the same terms, the value for `COc1ccc(CCCNC(=O)C2Cc3c(-c4cccc(C(N)=O)c4)ccnc3O2)cc1` (stereo not given) was -6.13%; that for `CCOC1=C2CN(S(=O)(=O)c3ccc(C)cc3)[C@H](c3cccs3)C[C@H]2[C@H]2C(=O)N(c3ccccc3)C(=O)[C@H]2C1` was 14.3%.
Same read-out and setting: for `CC1(c2cccc(N)c2)OCCO1` the value was 14.4%.
For the molecule `CC1(C)CC2CC(C)(CN2c2ncnc3ccc(Br)cc23)C1` (stereo not given), the Potency was 2.59 µM (active).
Consider `CCOC(=O)C1CCCN(C(=O)c2ccc(C)c(F)c2)CC1` (stereo not given), for which the “activity change, negative = cytotoxicity” value was 2.89%.
Same read-out and setting: for `O=C(CCNC(=O)c1ccc(Br)cc1)NCC(c1ccco1)N1CCCCC1` (stereo not given) the value was 0.991%; for `COc1ccc2c(c1)C=C(C(=O)NCc1cc(Br)ccc1OC)CO2`, 7.07%.
In the case of `COc1ccc(C(=O)NC2CC(C)(C)Cc3c2cnn3-c2ccccc2C)o1` (stereo not given), the Potency is 18.4 µM (active).
As to `CCOC(=O)N1CCC(N(CCOC)C(=O)Nc2ccc(C)c(C)c2)CC1`, the Potency was 4.11 µM (active).
For the molecule `COc1ccc(N(C)S(=O)(=O)c2ccc3c(c2)CC(C)N3C(=O)C2CC2)c(OC)c1` (stereo not given), the Potency is 8.2 µM (active).
For `O=C(NCc1ccco1)c1cccc(-c2ccc3nncn3c2)c1`, the “activity change, negative = cytotoxicity” value was -11.8%.
Same read-out and setting: for `O=C1NC[C@H](Cc2ccc(O)cc2)N(C[C@@H]2CCCN2C[C@H](Cc2ccccc2)N2C[C@H](Cc3ccccc3)N(CC3CCCCC3)C(=O)C2=O)C1=O` the value was -5.11%; for `COC(=O)[C@]12CCCCC=C1N(Cc1ccc3c(c1)OCO3)C(=O)[C@H](CC(=O)NCc1cccs1)C2`, -26.6%.
The same measure, in the same setting: the value for `Cc1[nH]c2ccccc2c1C(=O)C(=O)N(C)c1ccccc1` was 10.4%.
As for `CCNC(=S)Nc1ccc2c(c1)c(=O)n(C)n2Cc1ccc(Cl)cc1`, the “activity change, negative = cytotoxicity” value is -0.147%.
For the molecule `CNC(=O)c1sc(Nc2ccc(OCc3ccccc3)cc2)nc1C`, the Potency was 8.2 µM (active).
Take `CCN1CCCC1CNC(=O)c1ccc2c(c1)NC(=O)/C(=C\c1ccccc1F)S2` (stereo not given): the “activity change, negative = cytotoxicity” value is -4.63%.
On the same count and under the same terms, the value for `COc1ccc2c(c1)C(SCC(=O)NCc1ccccc1)CC(C)(C)O2` (stereo not given) was -13.6%.
`O=C(Nc1cc(S(=O)(=O)Nc2ccc(Cl)cc2)ccc1O)c1ccc(F)cc1F`: the Potency was 23.1 µM (active).
`O=C(Nc1ccc(Cl)cn1)c1ccccc1-c1ccccc1`: the “activity change, negative = cytotoxicity” value was -17.1%.
On the same count and under the same terms, for `O=C(C[n+]1ccncc1)c1ccc2c(c1)CCCC2` the value was 4.87%; for `CC(C)Oc1cccc(-c2cnc(N3CCC(C(N)=O)CC3)s2)c1`, 0%; for `CCCC(=O)N1CCC1(C)C(=O)NCc1ccc(SC)cc1` (stereo not given), -29.3%.
On to `Cc1ccnc(SCCn2c(N(C)Cc3ccccc3)nc3c2c(=O)n(C)c(=O)n3C)n1`, for which the “activity change, negative = cytotoxicity” value was -0.969%.
On the same count and under the same terms, for `Cc1ccc(OCC(=O)Nc2ccccc2C(=O)NC2CC2)cc1C` the value was -24.5%; for `CCOC(=O)N1CCN(C(=O)COc2ccc(Cl)cc2C)CC1`, 0%.
On the same count and under the same terms, for `COCCn1c(SCC(=O)c2cc(C)ccc2C)nc2cc(C(=O)NC3CCCC3)ccc2c1=O` the value was -7.24%.
Take `CC(=O)N1CCCc2cc(S(=O)(=O)N3CCCC(C(=O)N4CCN(c5cccc(Cl)c5)CC4)C3)ccc21` (stereo not given): the Potency was 16.4 µM (active).
With `COCCNC(=O)C1C(=O)Nc2ccccc2C(=O)N1c1ccc2c(c1)OCCO2` (stereo not given), the “activity change, negative = cytotoxicity” value was -6.15%.
On the same count and under the same terms, the value for `O=C(Nc1ccc(S(=O)(=O)Nc2ncccn2)cc1)c1cncc(Br)c1` was 0%.
On the same count and under the same terms, the value for `CC(C)Sc1oc(-c2cccs2)nc1S(=O)(=O)c1ccc(Cl)cc1` was -19.7%; that for `CN(C)c1nc(-c2cccnc2)nc(-c2ccc(Cl)cc2)c1C#N` was -19.1%.
Turning to `Cn1cccc1/C=N/NC(=O)CNc1cccc2ccccc12`, the “activity change, negative = cytotoxicity” value was -5.81%.
Same read-out and setting: the value for `CN(CC(=O)NNC(=O)CNC(=O)c1ccccc1Cl)S(=O)(=O)c1ccc(Cl)cc1` was 0%; that for `Cn1c(-c2ccc(F)cc2)cnc1SCC(=O)NCc1ccco1` was -15.2%.
For `CC1(Cc2ccccc2C#N)C(=O)Nc2ccc(-c3ccc4[nH]ccc4c3)cc21` (stereo not given), the Potency was 6.51 µM (active).
`COc1ccc(S(=O)(=O)NC(=O)C2(C)CCN2C(=O)c2ccccc2CCc2ccccc2)cc1` (stereo not given): the “activity change, negative = cytotoxicity” value is -9.62%.
With `COc1ccc(-c2nc(CN3CCC(C(=O)NCc4ccccc4)CC3)c(C)o2)cc1OC`, the “activity change, negative = cytotoxicity” value is 31.3%.
For the molecule `S=C(NCC1COc2ccccc2O1)Nc1ccc(Br)cc1` (stereo not given), the Potency was 23.1 µM (active).
Regarding `CCC(C)N1C(=O)S/C(=C/c2ccc(Sc3nc4ccccc4[nH]3)o2)C1=O` (stereo not given), the Potency was 5.17 µM (active).
As to `Cc1ccc(S(=O)(=O)NCc2csc(C)n2)c(C)c1`, the “activity change, negative = cytotoxicity” value was 10.2%.
On the same count and under the same terms, the value for `Cn1nc(N)c2ncc(C(Cl)(Cl)Cl)nc21` was 16.9%.
Same read-out and setting: for `CNC(=O)c1sc(NCc2ccccc2OC)nc1C` the value was -22.9%.
